Laboratory results as given in PubChem BioAssay.
Results filed as inconclusive are left out. The source made the active and inactive calls.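 Rule for the calls, unless noted: active = percent response above a set limit, the screen-wide mean plus 3 SD (cut at about 130% in these data); inactive = the rest.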

What was measured:
[1] = yeast TOR pathway RPL19A-GFP modulators, primary screen, cell-based, S. cerevisiae, multiplex flow cytometry (AID 1862; in the data active = percent of DMSO control GFP below about 86%;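 note: lower values mimic rapamycin by blocking the RPL19A rise seen in DMSO cells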); conditions: S. cerevisiae RPL19A-GFP strain, flow cytometry fluorescence, 3 h; at 10 µM; stronger effect = lower value
[2] = modulators of MEP2-GFP levels in yeast, primary screen, S. cerevisiae, multiplex flow cytometry (AID 1867;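 active = GFP response, as percent of the DMSO control, above the screen-wide mean plus 3 SD, about 139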;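 note: median GFP channel fluorescence of barcode-gated MEP2-GFP cells measured by flow cytometry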); conditions: S. cerevisiae MEP2-GFP strain, 3 h, at 10 µM, stronger effect = higher value, 100% means same as DMSO wells
[3] = modulators of CIT2-GFP expression in yeast, primary screen, S. cerevisiae, GFP fusion, multiplex flow cytometry (AID 1870); conditions: 3 h, at 10 µM, stronger effect = higher value;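 note: barcoded CIT2-GFP strain pooled with four other GFP strains with rapamycin as positive control; median GFP fluorescence per well over plate mean of DMSO wells so 100% = DMSO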
[4] = modulators of LAP4-GFP expression in yeast, primary screen, S. cerevisiae, multiplex flow cytometry (AID 1873;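 active = GFP signal, as percent of the solvent control, above the screen mean plus 3 SD, about 149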); conditions: 3 h, at 10 µM, stronger effect = higher value
[5] = modulators of AGP1-GFP expression in yeast TOR pathway, primary screen, cell-based, multiplex flow cytometry, S. cerevisiae (AID 1887;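 active = GFP signal above the screen-wide mean plus 3 SD, that is over about 124.5% of the solvent control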;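 note: AGP1-GFP fusion strain of S. cerevisiae within a five-strain barcoded multiplex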); conditions: 3 h, at 10 µM, stronger effect = higher value
[6] = inhibitors of CD8+ T cell-vesicle binding, pilot screen, LFA-1/ICAM-1 modulator project, MLPCN validation set, flow cytometry (AID 2523;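 active = response below a set limit, under 55% cells CD8-positive and vesicle-bound, and CD8 cells' 90th-percentile brightness under 279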;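 for vesicle binding response: mean PE anti-B7-1 fluorescence of CD8+ cells relative to row control; 100% = QL9-loaded vesicles with DMSO vehicle in the same plate row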); conditions: 2C mouse CD8+ T cells, at 7 µM, stronger effect = lower value; double positive events: measured here: CD8+/vesicle+ event percentage
[7] = target: Integrin beta-1 (Homo sapiens) + Integrin alpha-4 (Homo sapiens) (UniProt P13612+P05556); test: inhibition of HUTS-21 binding to VLA-4, pilot screen, VLA-4 allosteric modulator project, U937 cells, HUTS-21 mAb, flow cytometry, validation set (AID 2674;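 active = inhibition above 50%, about 3 SD of the validation set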;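 note: antibody binding induced by the VLA-4 ligand LDV present at three times its Kd; 0% = LDV ligand with antibody and no compound and 100% = antibody without LDV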); conditions: HUTS-21 LIBS mAb binding, at 6.7 µM, stronger effect = higher value, binding induced by LDV ligand
[8] = superoxide lowering in aged yeast cells, pilot screen, validation compound set (AID 2706;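 active = superoxide response below 65% of plate, a cut near 3 SD across the whole screen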;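 note: yeast exposed to compound for one week at 30 degrees C before staining; 100% = mean of all compound wells on the same plate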); conditions: S. cerevisiae aging, superoxide DHE fluorescence; at 10 µM, stronger effect = lower value
[9] = target: Beta-adrenergic receptor kinase 1 (Homo sapiens) (UniProt P25098); test: GRK2 binders displacing RNA aptamer, biochemical, validation, human GRK2, bead flow cytometry (AID 488806;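 active = aptamer binding inhibition above 30%, about 3 SD of noise from non-fluorescent compounds; inactive = inhibition at or below 30%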); conditions: bead-bound GRK2, FAM-aptamer displacement, at 10 µM, stronger effect = higher value
[10] = target: Beta-2 adrenergic receptor (Homo sapiens) (UniProt P07550); test: beta2AR agonists driving receptor internalization, pilot screen, cell-based, FAP fluorogen, flow cytometry, validation set (AID 504459;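 active = percent response above 42, roughly 3 SD of non-fluorescent test compounds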;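 note: agonist-driven loss of surface beta2AR via internalization measured by FAP dye flow cytometry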); conditions: Am2.2-beta2AR cells, FAP surface receptor flow cytometry; at 10 µM; stronger effect = higher value
[11] = yeast V-ATPase proton transport modulators, S. cerevisiae, pHLuorin, HTS validation (AID 504600; in the data active = response above about 15%;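 note: plate controls were DMSO for no effect and reference compound for full effect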); conditions: S. cerevisiae pHLuorin cytosolic pH, at 10 µM, stronger effect = higher value
[12] = system: anti-desmoglein-3 scFv antibody binding to human DSG3; test: inhibitors of anti-DSG3 scFv binding to DSG3, pilot screen, biochemical, validation compound set, bead-based, flow cytometry (AID 588368;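 active = binding below the plate cutoff, the plate median minus 3 SD, with a reading above zero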;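 note: signal is the median channel fluorescence of bead-bound GFP antibody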); conditions: Protein G beads, DSG3-Fc, scFv-GFP binding, at 10 µM, stronger effect = lower value
[13] = inhibitors of fungal efflux pumps CDR1, CDR2, MDR1, pilot screen, validation compound set, multiplex, phenotypic (AID 588506;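 active = efflux inhibition above 0.42, the validation set average plus 4 SD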;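 note: Nile Red retained in cells so higher fluorescence means more efflux inhibition; 0 = negative control wells and 1 = enniatin B 25 µM full block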); conditions: S. cerevisiae pump-expressing triplex, Nile Red efflux flow cytometry; at 10 µM; stronger effect = higher value; the pumps come from Candida albicans
[14] = target: ATP-binding cassette sub-family B member 6 (Homo sapiens) (UniProt Q9NP58); test: ABCB6 transporter inhibitors, pilot screen, K562-ABCB6 cells, flow cytometry, validation set (AID 588550;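 active = inhibition above the screen-wide mean plus 3 SD, about 51%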;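 note: 0% = DMSO wells and 100% = benzethonium chloride 70 µM positive control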); conditions: K562-ABCB6 porphyrin accumulation, 1 h, at 10 µM, stronger effect = higher value
[15] = promoters of myeloid differentiation in arrested cells, primary screen, cell-based, GFP/MAC1 double positive, flow cytometry, validation set (AID 588685;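 active = differentiation response of at least 50%, scaled between solvent and reference control, from cells with both markers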;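 note: compound exposure lasts four days before antibody staining and flow analysis; 0% = DMSO wells and 100% = 5 µM fulvestrant positive control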); conditions: ER-HoxA9 marrow cells, stronger effect = higher value, normalized: vehicle 0, fulvestrant 100
[16] = target: AP-2 complex subunit beta (Homo sapiens) (UniProt P63010); test: inhibitors of arrestin peptide binding to AP2, pilot screen, biochemical, validation set, GST-AP2 beads, flow cytometry (AID 504541;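 active = inhibition above 54%, about 3 SD of non-fluorescent compounds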;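 note: AP2 carries R879A mutation and is captured from E. coli lysate; bead-bound FITC arrestin peptide fluorescence measuring arrestin peptide binding to AP2; 0% = DMSO wells and 100% = excess unlabeled arrestin peptide control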); conditions: FITC arrestin peptide, at 10 µM, stronger effect = higher value, AP2 beta2 appendage fragment, R879A mutant
Sequence of AP-2 complex subunit beta (Homo sapiens) (P63010 whole entry, looked up, the tested form may be a part, one chain of several): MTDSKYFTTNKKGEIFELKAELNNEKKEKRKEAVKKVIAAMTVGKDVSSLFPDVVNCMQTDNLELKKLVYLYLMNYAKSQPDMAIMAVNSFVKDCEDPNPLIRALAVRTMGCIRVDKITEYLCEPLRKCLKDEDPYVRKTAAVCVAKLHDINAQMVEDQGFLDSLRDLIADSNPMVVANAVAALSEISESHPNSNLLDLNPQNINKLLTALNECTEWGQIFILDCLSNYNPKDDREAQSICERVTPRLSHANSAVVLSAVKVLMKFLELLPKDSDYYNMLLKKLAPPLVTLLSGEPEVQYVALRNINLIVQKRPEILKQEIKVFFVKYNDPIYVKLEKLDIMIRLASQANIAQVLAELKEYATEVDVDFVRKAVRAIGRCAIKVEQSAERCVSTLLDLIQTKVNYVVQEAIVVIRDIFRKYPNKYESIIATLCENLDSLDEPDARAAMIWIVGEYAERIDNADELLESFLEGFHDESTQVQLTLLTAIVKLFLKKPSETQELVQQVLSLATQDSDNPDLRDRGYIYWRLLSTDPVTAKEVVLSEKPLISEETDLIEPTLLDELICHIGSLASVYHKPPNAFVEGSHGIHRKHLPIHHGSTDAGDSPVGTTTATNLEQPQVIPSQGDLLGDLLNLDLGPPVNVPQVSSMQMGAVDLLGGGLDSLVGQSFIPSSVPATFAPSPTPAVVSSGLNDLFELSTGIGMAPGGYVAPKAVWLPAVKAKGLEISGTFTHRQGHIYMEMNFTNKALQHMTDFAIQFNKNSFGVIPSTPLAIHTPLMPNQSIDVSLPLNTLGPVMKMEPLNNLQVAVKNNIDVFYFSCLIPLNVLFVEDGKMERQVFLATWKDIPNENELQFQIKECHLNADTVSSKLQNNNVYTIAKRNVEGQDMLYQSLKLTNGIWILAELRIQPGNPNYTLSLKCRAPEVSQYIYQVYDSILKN

Sequence of Beta-2 adrenergic receptor (Homo sapiens) (P07550 whole entry, looked up): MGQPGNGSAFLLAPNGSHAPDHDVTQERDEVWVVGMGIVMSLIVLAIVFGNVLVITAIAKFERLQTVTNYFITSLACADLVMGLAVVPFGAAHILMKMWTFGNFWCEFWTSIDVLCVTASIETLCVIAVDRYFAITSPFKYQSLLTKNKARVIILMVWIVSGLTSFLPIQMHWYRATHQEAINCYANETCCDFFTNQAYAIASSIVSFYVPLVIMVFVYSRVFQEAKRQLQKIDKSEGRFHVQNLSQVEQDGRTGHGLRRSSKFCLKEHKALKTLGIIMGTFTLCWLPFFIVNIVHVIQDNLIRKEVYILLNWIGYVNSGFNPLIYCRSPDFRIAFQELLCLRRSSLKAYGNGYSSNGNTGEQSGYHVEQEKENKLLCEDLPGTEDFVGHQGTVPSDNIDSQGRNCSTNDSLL
Sequence of ATP-binding cassette sub-family B member 6 (Homo sapiens) (Q9NP58 whole entry, looked up): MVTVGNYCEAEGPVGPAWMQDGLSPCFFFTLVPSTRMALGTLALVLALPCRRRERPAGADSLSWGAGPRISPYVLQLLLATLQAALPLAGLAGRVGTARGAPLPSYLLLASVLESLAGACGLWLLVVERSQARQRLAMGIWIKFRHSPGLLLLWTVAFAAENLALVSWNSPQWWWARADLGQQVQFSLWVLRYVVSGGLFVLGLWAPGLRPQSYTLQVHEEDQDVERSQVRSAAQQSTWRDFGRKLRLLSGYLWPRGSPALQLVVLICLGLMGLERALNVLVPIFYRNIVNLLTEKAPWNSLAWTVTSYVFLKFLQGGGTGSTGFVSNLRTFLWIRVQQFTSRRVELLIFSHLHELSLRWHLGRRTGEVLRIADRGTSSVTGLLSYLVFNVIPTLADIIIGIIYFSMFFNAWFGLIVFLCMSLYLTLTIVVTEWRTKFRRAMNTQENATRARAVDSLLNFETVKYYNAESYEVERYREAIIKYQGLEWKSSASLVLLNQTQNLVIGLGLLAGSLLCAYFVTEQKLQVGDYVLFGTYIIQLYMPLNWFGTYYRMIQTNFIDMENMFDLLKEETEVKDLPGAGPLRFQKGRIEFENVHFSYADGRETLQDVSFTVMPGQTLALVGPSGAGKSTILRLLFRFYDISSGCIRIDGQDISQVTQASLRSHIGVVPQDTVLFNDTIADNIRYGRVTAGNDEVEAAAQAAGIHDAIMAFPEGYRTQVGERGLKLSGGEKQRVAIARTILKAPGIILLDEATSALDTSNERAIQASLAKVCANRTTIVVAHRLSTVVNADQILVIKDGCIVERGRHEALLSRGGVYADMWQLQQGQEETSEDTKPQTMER
Sequence of Beta-adrenergic receptor kinase 1 (Homo sapiens) (P25098 whole entry, looked up): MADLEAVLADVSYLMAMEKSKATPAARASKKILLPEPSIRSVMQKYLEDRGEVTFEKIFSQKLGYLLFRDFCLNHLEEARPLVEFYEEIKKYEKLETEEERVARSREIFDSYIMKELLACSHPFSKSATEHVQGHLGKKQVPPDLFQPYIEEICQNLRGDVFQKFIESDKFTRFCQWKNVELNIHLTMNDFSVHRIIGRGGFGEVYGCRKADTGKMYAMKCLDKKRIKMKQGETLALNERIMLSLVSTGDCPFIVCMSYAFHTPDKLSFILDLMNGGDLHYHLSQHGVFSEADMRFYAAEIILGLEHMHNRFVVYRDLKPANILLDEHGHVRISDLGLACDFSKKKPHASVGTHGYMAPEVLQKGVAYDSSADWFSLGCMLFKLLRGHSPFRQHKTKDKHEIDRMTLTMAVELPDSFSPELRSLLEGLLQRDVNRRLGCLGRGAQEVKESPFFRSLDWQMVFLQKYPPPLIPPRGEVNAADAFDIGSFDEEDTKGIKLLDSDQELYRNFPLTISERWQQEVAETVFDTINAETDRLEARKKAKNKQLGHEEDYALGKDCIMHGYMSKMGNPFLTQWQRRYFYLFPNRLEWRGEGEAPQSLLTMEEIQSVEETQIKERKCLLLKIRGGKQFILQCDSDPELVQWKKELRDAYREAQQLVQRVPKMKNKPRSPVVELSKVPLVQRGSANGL
Sequence of Integrin beta-1 (Homo sapiens) + Integrin alpha-4 (Homo sapiens) (P05556 whole entry, looked up): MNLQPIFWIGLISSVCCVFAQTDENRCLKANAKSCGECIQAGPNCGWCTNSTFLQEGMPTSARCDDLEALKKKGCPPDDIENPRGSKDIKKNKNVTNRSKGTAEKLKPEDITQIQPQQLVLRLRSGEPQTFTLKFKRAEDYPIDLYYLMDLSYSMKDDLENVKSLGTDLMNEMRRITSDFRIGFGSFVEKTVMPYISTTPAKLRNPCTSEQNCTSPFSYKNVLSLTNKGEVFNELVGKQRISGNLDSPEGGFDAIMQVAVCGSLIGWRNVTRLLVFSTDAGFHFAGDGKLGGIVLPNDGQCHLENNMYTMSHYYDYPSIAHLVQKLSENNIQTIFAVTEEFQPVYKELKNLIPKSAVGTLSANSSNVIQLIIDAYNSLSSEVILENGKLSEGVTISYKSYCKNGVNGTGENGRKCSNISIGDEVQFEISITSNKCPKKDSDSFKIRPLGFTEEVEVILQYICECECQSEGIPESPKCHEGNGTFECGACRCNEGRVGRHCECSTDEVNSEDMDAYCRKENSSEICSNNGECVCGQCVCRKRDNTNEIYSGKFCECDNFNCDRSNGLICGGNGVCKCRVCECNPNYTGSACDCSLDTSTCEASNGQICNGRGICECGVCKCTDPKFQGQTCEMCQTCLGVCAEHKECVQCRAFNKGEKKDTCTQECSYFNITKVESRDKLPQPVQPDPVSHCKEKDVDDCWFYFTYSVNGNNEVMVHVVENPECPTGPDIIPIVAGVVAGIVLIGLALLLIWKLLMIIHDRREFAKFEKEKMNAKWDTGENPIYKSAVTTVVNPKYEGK
Sequence of Integrin beta-1 (Homo sapiens) + Integrin alpha-4 (Homo sapiens) (P13612 whole entry, looked up): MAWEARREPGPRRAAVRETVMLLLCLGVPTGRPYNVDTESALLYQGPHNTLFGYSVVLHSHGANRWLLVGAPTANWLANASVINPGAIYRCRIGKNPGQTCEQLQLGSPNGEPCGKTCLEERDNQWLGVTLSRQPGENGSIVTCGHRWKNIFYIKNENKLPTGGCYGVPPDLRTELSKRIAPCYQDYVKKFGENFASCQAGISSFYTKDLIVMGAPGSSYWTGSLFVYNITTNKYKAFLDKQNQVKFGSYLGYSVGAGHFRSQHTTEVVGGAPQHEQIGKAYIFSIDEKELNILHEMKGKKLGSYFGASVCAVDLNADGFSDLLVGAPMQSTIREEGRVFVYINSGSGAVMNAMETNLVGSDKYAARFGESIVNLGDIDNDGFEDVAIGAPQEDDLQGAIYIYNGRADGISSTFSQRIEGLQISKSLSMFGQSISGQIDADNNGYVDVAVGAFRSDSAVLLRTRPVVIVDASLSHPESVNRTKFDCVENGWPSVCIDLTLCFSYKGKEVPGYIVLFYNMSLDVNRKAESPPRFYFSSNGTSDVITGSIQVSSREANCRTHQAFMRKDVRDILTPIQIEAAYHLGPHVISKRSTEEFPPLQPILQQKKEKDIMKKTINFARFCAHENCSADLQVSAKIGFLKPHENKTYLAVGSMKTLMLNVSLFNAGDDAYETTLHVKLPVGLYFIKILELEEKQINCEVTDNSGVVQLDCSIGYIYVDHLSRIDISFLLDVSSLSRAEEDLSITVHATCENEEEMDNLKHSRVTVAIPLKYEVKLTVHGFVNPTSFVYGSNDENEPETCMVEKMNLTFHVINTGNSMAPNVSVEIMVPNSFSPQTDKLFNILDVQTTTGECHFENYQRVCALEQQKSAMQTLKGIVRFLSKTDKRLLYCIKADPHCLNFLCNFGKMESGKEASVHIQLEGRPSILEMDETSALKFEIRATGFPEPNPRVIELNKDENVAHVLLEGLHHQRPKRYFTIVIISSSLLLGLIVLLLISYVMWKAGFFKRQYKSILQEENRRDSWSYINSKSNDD

SMILES	percent of DMSO control GFP [1]	GFP response vs DMSO [2]	percent response of DMSO control [3]	GFP response vs DMSO [4]	GFP response, % of DMSO [5]	double positive events [6] [%]	vesicle binding response [6]	inhibition [7]	superoxide response (% of plate) [8]	aptamer binding inhibition [9]	response [10]	response [11]	binding (% of control) [12]	efflux inhibition (fraction of control) [13]	inhibition [14]	differentiation response [15]	inhibition [16]
CC(C(=O)O)c1ccc(N2Cc3ccccc3C2=O)cc1 (stereo not given)	98.4% (inactive)	103% (inactive)	93.9% (inactive)	119% (inactive)	90.4% (inactive)	62.1	2350% (inactive)	-7.47% (inactive)	112% (inactive)	-4% (inactive)	3.47% (inactive)	0.33% (inactive)	107% (inactive)	-0.41 (inactive)	1% (inactive)	-1.12% (inactive)	
CCC(C)NCCOCCOc1ccc(Cl)c2ccccc12 (stereo not given)	96.6% (inactive)	123% (inactive)	107% (inactive)	99% (inactive)	96.1% (inactive)	56.7	204% (inactive)	26.8% (inactive)	83.4% (inactive)	-5% (inactive)	34.5% (inactive)	-0.59% (inactive)	108% (inactive)	0.09 (inactive)	6% (inactive)	24.6% (inactive)	
CCCC1O[C@@H]2C[C@H]3[C@@H]4CCC5=CC(=O)C=C[C@]5(C)[C@H]4[C@@H](O)C[C@]3(C)[C@]2(C(=O)CO)O1 (stereo not given in full)	100% (inactive)	108% (inactive)	108% (inactive)	100% (inactive)	106% (inactive)	58.8	217% (inactive)	4.42% (inactive)	103% (inactive)	4% (inactive)		-0.18% (inactive)	104% (inactive)	0.1 (inactive)	0% (inactive)	6.26% (inactive)	42.5% (inactive)
Nc1nc2ccc(OC(F)(F)F)cc2s1	100% (inactive)	99.9% (inactive)	99.3% (inactive)	102% (inactive)	95.1% (inactive)	57.4	21.6% (inactive)	-0.31% (inactive)	94.9% (inactive)	4% (inactive)	9.24% (inactive)	1.08% (inactive)	97.2% (inactive)	-0.41 (inactive)	3% (inactive)	2.69% (inactive)	
CN(C)c1ccc(O)c2c1CC1CC3[C@@H](N(C)C)C(=O)C(C(N)=O)=C(O)[C@]3(O)C(=O)C1=C2O (stereo not given in full)	100% (inactive)	101% (inactive)	97.6% (inactive)	93.7% (inactive)	93% (inactive)	63	162% (inactive)	4.27% (inactive)	99.5% (inactive)	29% (inactive)	1.7% (inactive)	-2.16% (inactive)	93.6% (inactive)		6% (inactive)	-3.11% (inactive)	6.63% (inactive)
Cc1nc2sccn2c(=O)c1CCN1CCC(=C(c2ccc(F)cc2)c2ccc(F)cc2)CC1	101% (inactive)	98.6% (inactive)	105% (inactive)	121% (inactive)	121% (inactive)	61.2	217% (inactive)	2.29% (inactive)	86.3% (inactive)	-2% (inactive)		-6.88% (inactive)	109% (inactive)	0.08 (inactive)	2% (inactive)	-4% (inactive)	-0.42% (inactive)
CO/N=C(\C(=O)N[C@@H]1C(=O)N2C(C(=O)O)=C(COC(C)=O)CS[C@H]12)c1csc(N)n1 (stereo in doubt)	95.8% (inactive)	99.9% (inactive)	94.9% (inactive)	90.3% (inactive)	93.4% (inactive)	61.1	224% (inactive)	5.36% (inactive)	93.9% (inactive)	3% (inactive)		-3.75% (inactive)	97.5% (inactive)	-0.09 (inactive)	11% (inactive)	6.26% (inactive)	2.47% (inactive)
COC(=O)c1ccc(COc2ccc3c(C)c(C)c(=O)oc3c2C)o1	101% (inactive)	97.9% (inactive)	96.9% (inactive)	92.3% (inactive)	91.6% (inactive)	57.7	157% (inactive)	14.7% (inactive)	96.2% (inactive)	3% (inactive)		-2.54% (inactive)	102% (inactive)	0.06 (inactive)	11% (inactive)	9.49% (inactive)	4.76% (inactive)
CCN(CC)CCOC(=O)C1(C2CCCCC2)CCCCC1	110% (inactive)	101% (inactive)	106% (inactive)	110% (inactive)	108% (inactive)	50.5	162% (inactive)	5.36% (inactive)	110% (inactive)	-2% (inactive)		1.87% (inactive)	101% (inactive)	0.25 (inactive)	-45% (inactive)	-27.6% (inactive)	-6.04% (inactive)
COc1ccccc1-c1ccc(/C=C2/C=C(CC(C)C)OC2=O)o1	99.5% (inactive)	101% (inactive)	93% (inactive)	105% (inactive)	90.1% (inactive)	58.1	120% (inactive)	-43.1% (inactive)	103% (inactive)	2% (inactive)		1.04% (inactive)	99.5% (inactive)	0.75 (active)	5% (inactive)	-22.8% (inactive)	2.34% (inactive)
CCN(CC)C1=C(Cl)C(=O)C(Cl)C12OCCO2 (stereo not given)	100% (inactive)	104% (inactive)	88.1% (inactive)	100% (inactive)	89.2% (inactive)	61.5	160% (inactive)	6.29% (inactive)	94.6% (inactive)	-5% (inactive)		1.58% (inactive)	95.6% (inactive)	0.9 (active)	10% (inactive)	6.26% (inactive)	49.7% (inactive)
CC1COc2c(N3CCN(C)CC3)c(F)cc3c(=O)c(C(=O)O)cn1c23 (stereo not given)	92.2% (inactive)	120% (inactive)	103% (inactive)	77.6% (inactive)	90.8% (inactive)	64.3	109% (inactive)	11.3% (inactive)	112% (inactive)	2% (inactive)	-5.81% (inactive)	-5.31% (inactive)	95.4% (inactive)		7% (inactive)	-5.73% (inactive)	2.93% (inactive)
CC1(C(=O)O)CCC(C(=O)NC2CCCCCC2)C1(C)C (stereo not given)	103% (inactive)	106% (inactive)	93.9% (inactive)	110% (inactive)	100% (inactive)	67.7	157% (inactive)	28.3% (inactive)	99.3% (inactive)	3% (inactive)	10.4% (inactive)	-1.45% (inactive)	102% (inactive)	-0.54 (inactive)	7% (inactive)	-5.68% (inactive)	-8.9% (inactive)
CN1CCC(OC(c2ccccc2)c2ccccc2)CC1	104% (inactive)	105% (inactive)	104% (inactive)	105% (inactive)	104% (inactive)	66.3	186% (inactive)	7.22% (inactive)	95.8% (inactive)	3% (inactive)		1.48% (inactive)	102% (inactive)	0.03 (inactive)	9% (inactive)	4.64% (inactive)	-2.62% (inactive)
Cn1c(=O)c2c(ncn2Cc2ccccc2)n(C)c1=O	100% (inactive)	105% (inactive)	88.6% (inactive)	103% (inactive)	109% (inactive)	65.2	182% (inactive)	-1.97% (inactive)	96.4% (inactive)	0% (inactive)	-23% (inactive)	-0.4% (inactive)	104% (inactive)	0 (inactive)	6% (inactive)	-16.8% (inactive)	
CC(=O)NC1C(OCCOc2ccc(Cl)cc2Cl)OC(COC(C)=O)C(OC(C)=O)C1OC(C)=O (stereo not given)	103% (inactive)	102% (inactive)	108% (inactive)	91.3% (inactive)	94.5% (inactive)	55.1	168% (inactive)	16.6% (inactive)	108% (inactive)	3% (inactive)		-6.83% (inactive)	101% (inactive)	-0.2 (inactive)	9% (inactive)	20.8% (inactive)	8.3% (inactive)
COc1ccc2c(c1)CC[C@@H]1[C@@H]2CC[C@]2(C)C(=O)CC[C@@H]12	102% (inactive)	102% (inactive)	98.6% (inactive)	133% (inactive)	104% (inactive)	58.2	122% (inactive)	-7.79% (inactive)	98.6% (inactive)	-1% (inactive)	-15.3% (inactive)	109% (active)	102% (inactive)		3% (inactive)	-0.18% (inactive)	-2.71% (inactive)
COc1ccc2c(c1)[nH]c1c(=O)n(Cc3ccccn3)cnc12	97.7% (inactive)	97.7% (inactive)	101% (inactive)	106% (inactive)	96.1% (inactive)	64	1600% (inactive)	-1.74% (inactive)	109% (inactive)	-4% (inactive)	2.42% (inactive)	-2.14% (inactive)	98% (inactive)	-0.5 (inactive)	3% (inactive)	10.3% (inactive)	
CC(C)c1ccccc1OCCNC(=S)NC(=O)c1cccnc1	98.2% (inactive)	97.4% (inactive)	92% (inactive)	96.5% (inactive)	96.3% (inactive)	62.4	185% (inactive)	22.8% (inactive)	105% (inactive)	-3% (inactive)	4.29% (inactive)	-2.54% (inactive)	99.7% (inactive)	1.3 (active)	3% (inactive)	100% (active)	
